# Compound activity deposited in PubChem BioAssay by several laboratories.
# Peg3 prom inh – Peg3 promoter activity inhibition; 1.7% of 360,000 active; HeLa PEG-Prom luciferase reporter, luminescence, overnight; inhibition, % at 20 µM; AID 588405;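 active = inhibition of at least 50% at 20 µM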
# KKLEB tox – counter-screen for CF NF-kB inhibitors: cytotoxicity; AID 602141; activity change (cytotoxicity), % at 5 µM; 0.36% of 360,000 active; KKLEB CF airway cells viability, ATPlite luminescence, overnight; stronger effect = lower value; cells stimulated with P. aeruginosa culture filtrate;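 active = corrected activity change at or below -50% at 5 µM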
# HIF-2a block – inhibitors of HIF-2a. 786-0 RCC cells HIF-2a reporter, luciferase luminescence, overnight. inhibition, % at 18.8 µM. 0.72% of 360,000 active;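 active = inhibition of the luminescence signal of 40% or more relative to plate controls, in a single-dose primary screen at 18.75 µM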
# EBV LMP1 NFkB – Epstein-Barr LMP1 NF-kappaB reporter inhibition. inhibition, % at 12.5 µM. 0.69% of 350,000 active. LMP1-induced NF-kappaB luciferase reporter cells, luminescence; in the data active = inhibition above about 41%; inconclusive = no clear call, values can overlap the other calls;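 also: 0% = neutral control wells and 100% = reference inhibitor control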
# CF NFkB inh – inhibitors of cystic fibrosis induced NF-kB. KKLEB NF-kB-GFP reporter, PAF-induced, GFP fluorescence overnight. inhibition, % at 5 µM. 0.86% of 360,000 active. AID 588850;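 active = at least 50% inhibition at 5 µM, scaled per plate between neutral and stimulator controls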;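 also: PAF is a Pseudomonas aeruginosa culture filtrate used as stimulus; plate controls were PAF-stimulated DMSO wells for no effect and unstimulated DMSO wells for full effect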
# Shn3 inh set2 – inhibitors of Schnurri-3 3'UTR reporter in osteoblasts. AID 588674. Clone20 osteoblast Shn3 3'UTR firefly luciferase, 24 h. 0.52% of 360,000 active. inhibition, % at 12.5 µM;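 active = mean inhibition of at least 75% with every replicate also reaching 75%; inconclusive = mean inhibition at least 75% but some replicate below; inactive = mean inhibition below 75%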;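 also: 0% = median of neutral control wells and 100% = pilot-screen positive control compound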
# Starred values were filed as active, the others as inactive; ? = inconclusive; . = no result shown. A selection: hits, their analogues and other compounds. The true share with any hit is near 2.9%.
SMILES,Peg3 prom inh,KKLEB tox,HIF-2a block,EBV LMP1 NFkB,CF NFkB inh,Shn3 inh set2
COc1ccc(C(C[N+](=O)[O-])C2(c3ccc(OC)c(OC)c3)C(=O)c3ccccc3C2=O)cc1 (stereo unspecified),102*,-14,87*,5,45,95*
CCOc1ccc(C(=O)c2ccccc2C(=O)O)cc1OCC,3,5,10,0,-2,-5
CN(C)CCCNc1nc2cc(-c3ccc(F)cc3)sc2c(=O)n1C,90*,-7,-41,.,-4,15
CC(C)N(Cc1ccccc1)S(=O)(=O)c1ccc(-n2cccn2)cc1,26,11,12,-9,10,19
CCOc1cc(N2CCOCC2)c(OCC)cc1NC(=O)c1cc(-c2ccco2)nc2ccccc12,50,-39,-6,4,99*,92*
O=C(COC(=O)c1ccccc1C(=O)c1ccc(Cl)cc1)NCC1CCCO1 (stereo unspecified),-2,-1,9,11,0,0
O=S(=O)(Nc1cc(C(F)(F)F)ccc1N1CCOCC1)c1ccc2ccccc2c1,50*,-4,22,0,23,12
Cc1cc(NC(=O)COC(=O)Cn2[nH]c(=O)c3ccccc3c2=O)c([N+](=O)[O-])cc1C,5,-14,-1,-7,16,16
c1ccc(-c2nn3c(-c4ccccc4)nnc3o2)cc1,-20,2,-23,-22,-34,-28
N#C/C(=C/c1ccc(N2CCCCCC2)o1)c1ccc(F)cc1,-48,2,71*,-8,-10,64
O=C1C=Cc2cccc3ccc(O)c1c23,33,-4,23,44*,17,53
O=C(CCc1nnc(-c2ccc(-c3ccccc3)cc2)o1)NCCc1ccccn1,-114,14,40*,25,-20,14
COc1ccc(C2=Nc3ccccc3NC(=O)C2N(C(=O)c2ccnc3ccccc23)c2ccccc2)cc1 (stereo unspecified),8,2,-1,.,-4,0
Cc1cccc(NC(=O)CSc2nc(C)c(CC(=O)c3ccc(Br)cc3)c(C)c2C#N)c1C,71*,-34,17,-6,26,49
COc1ccc(C(C(=O)NCc2ccccc2)n2c(-c3ccccn3)nc3ccccc32)cc1 (stereo unspecified),.,.,1,.,.,.
Cc1cc(C)nc(Nc2nc(C(N)Cc3ccc(Cl)cc3)cs2)n1 (stereo unspecified),92*,-2,10,.,11,1
CCCCNc1c(-c2ccc(SC(C)CC)c(OC)c2)nc2ccc(C)cn12 (stereo unspecified),93*,-4,-155,-15,-13,18
CC(=O)OCC(=O)Nc1ccc([N+](=O)[O-])cc1Cl,3,-1,10,0,-23,8
COc1ccc2sc(-c3ccccc3OC)c(-c3ccc(SC)cc3)c2c1,.,.,-11,.,.,.
CC1(C)CC(=O)C=C(N2CCNCC2)C1,14,-3,7,3,12,15
CC(=O)Oc1c(C)cc(Cl)cc1C(=O)Nc1ccc([N+](=O)[O-])cc1Cl,-13,-78*,-157,36,63*,78
COc1ccc2sc(-c3ccccc3OC)c(-c3ccc(OCCN(C)C)cc3)c2c1,89*,-28,-19,-23,14,20
Cc1cc(C)c2c(c1)/C(=C/C(=O)c1ccc(Br)s1)C(=O)N2,52*,-61*,4,27,40,50
COc1ccc(OC)c(NC(=O)CC(NC(C)=O)c2ccccc2)c1 (stereo unspecified),-7,21,15,-2,-23,-11
CCNC(=S)Nc1sc2c(c1C#N)CCC(C)C2 (stereo unspecified),-12,-7,-38,59*,8,-8
SMILES,Peg3 prom inh,KKLEB tox,HIF-2a block,EBV LMP1 NFkB,CF NFkB inh,Shn3 inh set2
CCOC(=O)CSc1nnc(-c2c[nH]c3ccccc23)o1,-5,-14,26,-13,-11,-9
CC(Sc1ncnc2ccccc12)C(=O)Nc1ccc2c(c1)OCCO2 (stereo unspecified),-23,0,-45,3,13,29
CC1=CC(=O)C(C(C)C)=C/C1=C(\c1cc(C(C)C)c(OP(=O)(O)O)cc1C)c1ccccc1C(=O)O,67*,12,22,-1,-31,9
CC1=NN(c2cccc(C(=O)O)c2)C(=O)/C1=C\C=C\c1ccco1,-36,2,-18,4,6,-33
Cc1ccc2nc3n(c(=O)c2c1)-c1cc2ccccc2cc1C(=O)NC3Cc1ccc(O)cc1 (stereo unspecified),69*,-7,10,12,-22,25
O=[N+]([O-])c1cc([N+](=O)[O-])c2cccnc2c1Oc1ccccc1O,51*,-11,6,8,16,43
Cc1cc(C(C#N)c2ccc(Cl)cc2)c(Cl)cc1NC(=O)c1cc(I)cc(I)c1O (stereo unspecified),44,-12,-24,6,62*,4
CCCn1nnnc1NC(=O)c1ccc(C)cc1Cl,-2,-3,-15,-5,-2,-16
Cc1ncc(CO)c(/C=N/NC(=S)Nc2ccc(F)cc2)c1O,18,-1,13,20,7,10
CCOC(=O)CSc1ccc(C(=O)N2CCN(C)CC2)cc1[N+](=O)[O-],104*,4,2,-3,-7,8
Cc1c(OCC(=O)NCC(O)c2ccccc2)ccc2c3c(c(=O)oc12)CCCC3 (stereo unspecified),23,2,-11,5,-75,2
CCOC(=O)c1oc2ccc(OC)cc2c1NC(=O)CN1CCN(C)CC1,5,-15,-7,-10,17,-1
CCOc1ccc(C(=O)Nc2cc(C)ccn2)cc1,38,-57*,6,53*,8,11
O=C1C(Cl)=C(NCc2ccco2)C(=O)c2ccccc21,-50,0,-8,-6,74*,-5
Cc1c(C=O)c2ccccn2c1C(=O)c1ccccc1Cl,26,-12,25,53*,23,5
Cc1cccc(C(=O)OC(C)C(=O)N2CCc3ccccc3C2)c1C (stereo unspecified),-4,-6,-23,-3,11,11
CCOc1ccc(NC(=O)CCC(=O)NNC(=O)c2cccc([N+](=O)[O-])c2)cc1,-5,-14,10,1,13,-12
CCCNS(=O)(=O)c1ccc(OCC(=O)Nc2ccc3c(c2)OCO3)cc1,8,5,5,-4,-1,-16
O=C1C(c2ccccc2)=[N+]([O-])c2ccccc21,88*,3,-75,9,22,57
